# Measurements reported in PMC4336329 (PLoS ONE, 2015).
# About 14,000 (4.5%) of roughly 310,000 compounds showed an effect of 50% or more. The effect is printed as a negative number. The full list was thinned out, with strong results kept by preference.
# Biological target: human ether-à-go-go-related gene (hERG) potassium channel (human, UniProt Q12809)
# Assay: primary screen, population patch clamp on CHO cells stably expressing hERG; higher = less effect of the substance
# 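Also: peak tail current of the secondary pulse compared with the same well before compound.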
# Chain of human ether-à-go-go-related gene (hERG) potassium channel (Q12809 whole entry, looked up): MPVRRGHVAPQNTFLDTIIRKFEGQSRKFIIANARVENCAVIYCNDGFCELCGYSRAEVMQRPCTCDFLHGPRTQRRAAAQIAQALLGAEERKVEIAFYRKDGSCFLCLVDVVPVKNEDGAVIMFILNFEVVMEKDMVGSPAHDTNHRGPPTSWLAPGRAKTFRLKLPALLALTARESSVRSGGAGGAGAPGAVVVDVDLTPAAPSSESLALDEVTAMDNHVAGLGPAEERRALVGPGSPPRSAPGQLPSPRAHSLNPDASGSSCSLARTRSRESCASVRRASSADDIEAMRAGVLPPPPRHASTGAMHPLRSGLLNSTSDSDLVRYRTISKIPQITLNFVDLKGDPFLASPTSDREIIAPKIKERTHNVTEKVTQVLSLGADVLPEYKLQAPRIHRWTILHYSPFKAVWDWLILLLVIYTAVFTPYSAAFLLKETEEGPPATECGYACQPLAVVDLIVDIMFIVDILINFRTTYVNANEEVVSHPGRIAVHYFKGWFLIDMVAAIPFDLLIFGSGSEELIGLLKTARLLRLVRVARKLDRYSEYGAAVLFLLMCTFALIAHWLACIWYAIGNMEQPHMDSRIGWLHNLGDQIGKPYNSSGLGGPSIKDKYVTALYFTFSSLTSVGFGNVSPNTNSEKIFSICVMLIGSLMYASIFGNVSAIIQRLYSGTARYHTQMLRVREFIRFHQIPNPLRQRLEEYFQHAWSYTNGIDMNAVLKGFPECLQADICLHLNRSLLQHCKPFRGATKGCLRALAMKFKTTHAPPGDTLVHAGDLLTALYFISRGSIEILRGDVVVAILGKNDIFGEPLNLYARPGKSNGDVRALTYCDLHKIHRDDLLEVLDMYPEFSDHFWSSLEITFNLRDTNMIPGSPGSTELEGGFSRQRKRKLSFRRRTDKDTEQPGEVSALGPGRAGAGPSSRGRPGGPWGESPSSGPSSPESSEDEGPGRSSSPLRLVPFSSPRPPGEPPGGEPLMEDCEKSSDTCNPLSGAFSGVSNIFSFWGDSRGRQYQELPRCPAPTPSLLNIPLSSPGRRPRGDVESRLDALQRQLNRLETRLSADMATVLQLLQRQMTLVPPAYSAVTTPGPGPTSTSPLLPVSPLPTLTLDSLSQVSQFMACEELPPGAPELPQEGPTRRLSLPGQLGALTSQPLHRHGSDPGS
row,Structure (SMILES),"hERG current change (%, negative = inhibition) at 10uM"
1,CCOC(=O)CSc1nc2c(c(=O)[nH]c(=O)n2C)n1CCc1ccccc1,-1.16%
2,Cc1c(NC(=O)C(C)Sc2ccccc2)c(=O)n(-c2ccccc2)n1C (stereo not shown),-1.92%
3,O=C(C[n+]1cc(-c2ccc(Cl)cc2)n2c1CCC2)N1c2ccccc2Sc2ccccc21.[Cl-],-22.1%
4,O=C(c1ccc2c(c1)OCO2)N1CCN(c2ccc(F)cc2)CC1,-30.4%
5,COc1ccc(-c2nc3oc4cc(OC)ccc4c(=O)c3c(=O)n2Cc2ccco2)cc1,-27.5%
6,Cl.O=C1C2C3C=CC(C4CC34)C2C(=O)N1CCCCN1CCN(c2ccc(F)cc2)CC1 (stereo not shown),-69.3%
7,O=C(CCn1nc(-c2ccc(Cl)cc2)ccc1=O)N1CCN(c2ccccc2)CC1,-45.9%
8,O=C(Cc1ccc(Br)cc1)N1CCN(C(=O)c2ccccc2)CC1,-30.1%
9,CCc1ccccc1OCCCCN1CCCCC1.O=C(O)C(=O)O,-30%
10,CC(C)(C)NC(=O)C(=O)NNC(=O)c1cccc(F)c1,18.1%
11,O=C(OCc1nc2ccsc2c(=O)[nH]1)c1ccccc1,0.869%
12,CCc1cc(C(=O)OC)c(NC(=O)CN2CCN(C(=O)C3CCCO3)CC2)s1 (stereo not shown),-47.2%
13,CCOc1cc(NCCN2CCOCC2)c([N+](=O)[O-])cc1OCC,-7.79%
14,O=C(c1cccc(F)c1)N1CCN(c2ccc([N+](=O)[O-])c3cccnc23)CC1,-66.1%
15,CCN(CC)CCCn1c2c(c(SCC(=O)Nc3ccc(C)c(F)c3)nc1=O)CCC2,-64.5%
16,Clc1ccc(CN(CC2CCCO2)C(c2cccs2)c2nnnn2C2CCCC2)cc1 (stereo not shown),3.97%
17,CCOc1ccc(NC(=O)CN(C)C(=O)c2ccc(NC3CC3)c([N+](=O)[O-])c2)cc1OCC,-59%
18,COc1ccc(CNC(=O)C(c2ccncc2)N(C(=O)Cc2cccs2)c2ccc(C)cc2)cc1 (stereo not shown),-15.7%
19,CCNc1nc(SCC(=O)Nc2ccc(Cl)c(Cl)c2)nc(N(C)C)n1,14.8%
20,O=C(N/C(=C/c1ccc2c(c1)OCO2)C(=O)N1CCOCC1)c1cccs1,9.12%
21,O=C(CCNC(=O)Cn1ccc2ccccc2c1=O)NCCN1CCN(c2ccccc2F)CC1,6.8%
22,CCC(C(=O)Nc1ccccc1)c1ccccc1 (stereo not shown),7.86%
23,CCOC(=O)C1(CCc2ccccc2)CCN(C(=O)C2CCOCC2)CC1,-53.1%
24,COc1ccc(C(CC(=O)N2CCC3(CC2)OCCO3)NS(=O)(=O)c2ccc(F)cc2)cc1 (stereo not shown),-2.22%
25,C[n+]1ccc(C(=O)N/N=C/c2ccco2)cc1.[I-],26.7%
